Assay results: PubChem BioAssay (NCATS)

The compounds below were run against Lysosomal acid glucosylceramidase (Homo sapiens) (UniProt P04062) (assay: Glucocerebrosidase-p2 (AID 348)). Conditions: purified GBA, blue fluorogenic substrate, 40 min; in the data active = potency below about 10 µM; inactive = the rest.
Source text: Beta-glucocerebrosidase catalyzes the hydrolysis of beta-glucocerebroside to glucose and ceramide. The inherited deficiency of beta-glucocerebrosidase results in Gaucher disease, which is characterized by a wide variety of symptoms including hepatosplenomegaly, anemia, thrombocytopenia, bony lesions and bone marrow infiltration with characteristic storage cells, known as Gaucher cells. There are also forms of the disorder affecting the central nervous system. Patients with the same genotypes can manifest with diverse clinical presentations and it is believed that improper folding and trafficking of beta-glucocerbrosidase may contribute to the phenotypes observed.
Low molecular weight molecules, acting as chaperones, may potentially restore trafficking of misfolded beta-glucocerebrosidase from the endoplasmic reticulum to the lysosomes, thereby enhancing functional lysosomal beta-glucocerebrosidase activity.
Using normal beta-glucocerebrosidase, an assay was developed to screen for small molecule inhibitors that could potentially act as molecular chaperones on the mutant forms [developed with NIH investigator Dr. Ellen Sidransky#s laboratory]. Two pro-fluorescent substrates were chosen for two screens against a small molecule library. One beta-glucocerebrosidase assay used Resorufin beta-D-Glucopyranoside (Marker Gene Technology Inc.), generating a red fluorescent product. The second assay used […] fluorescent product. The Km for the Resorufin beta-D-Glucopyranoside and Fluorescein di-beta-D-Glucopyranoside were determined to be 71.2 uM and 855 uM, respectively. The IC50 values of Conduritol B Epoxide, a known glucocerebrosidase inhibitor, were determined to be 87.5 uM and 117 uM, respectively. The use of two difference pro-fluorescent substrates in the screens helped to eliminate false positives. All compounds were screened in a titration series resulting in AC50s (e.g., IC50s or EC50s). Data normalization and AC50 calculations were accomplished using GeneData software.
NCGC Assay Protocol Summary
Both enzyme and substrate were diluted in buffer composed of 50mM citric acid/KH2PO4, 10mM sodium taurocholate and 0.01% tween-20 at pH 5.9. The final concentration of the enzyme was 0.2 nM in both assays. The compound library was titrated in 7 to 15 concentrations for the primary screens with a final concentration ranging from 0.6 nM to 50 uM. This particular assay protocol is for the "blue" substrate, and it was performed in 1536-well plate format as follows:
Blue fluorescence substrate assay:
1 uL substrate (final concentration of 80 uM)
Incubate at room temperature (RT) for 40 minutes
3 uL stop solution (1 M NaOH and 1 M glycine in water)
Read the plate in Viewlux plate reader (Ex=365(10) and Em=440(10)).
Potency is read from the fitted curve at half-maximal effect.

Chain of Lysosomal acid glucosylceramidase (Homo sapiens) (P04062 whole entry, looked up): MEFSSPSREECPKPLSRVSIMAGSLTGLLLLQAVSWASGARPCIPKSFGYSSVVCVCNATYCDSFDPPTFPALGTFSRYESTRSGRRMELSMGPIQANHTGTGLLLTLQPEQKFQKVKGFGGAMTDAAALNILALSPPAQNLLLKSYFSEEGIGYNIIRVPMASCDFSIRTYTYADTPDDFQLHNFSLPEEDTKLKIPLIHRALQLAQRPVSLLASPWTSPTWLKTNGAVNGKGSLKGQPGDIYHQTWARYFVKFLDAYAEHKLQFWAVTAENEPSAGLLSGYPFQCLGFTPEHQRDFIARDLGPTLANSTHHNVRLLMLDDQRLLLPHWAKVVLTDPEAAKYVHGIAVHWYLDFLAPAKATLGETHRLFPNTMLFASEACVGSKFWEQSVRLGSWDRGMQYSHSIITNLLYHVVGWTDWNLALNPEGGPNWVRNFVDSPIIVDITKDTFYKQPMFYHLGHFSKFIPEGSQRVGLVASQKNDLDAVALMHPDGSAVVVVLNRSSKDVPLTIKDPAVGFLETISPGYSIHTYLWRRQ

Potency, inactive:
CN(Cc1ccco1)c1ccnc(-c2ccoc2)n1 > 11.4 µM, COc1ccc2[nH]cc(CCNc3cc(-c4c(C)noc4C)ncn3)c2c1 > 11.4 µM, CN(C)c1ccc(-c2ccc3ncnc(N(C)Cc4ccco4)c3c2)cc1 > 11.4 µM, CS(=O)(=O)N1CCC2(CCN(c3ccncc3)CC2)CC1 > 11.4 µM, N#CCCn1c(=O)c(-c2cccs2)nc2cnc(N3CCNCC3)nc21 > 11.4 µM, N#Cc1ccc(CN2CCC3(CC2)CCN(C(=O)c2cccc(F)c2)CC3)cc1 > 11.4 µM, O=C(c1csnn1)N1CCC2(CCCN(c3ccc(-c4ccccc4)cc3)C2)CC1 > 11.4 µM, COc1cccc(Nc2ncc3nc(-c4cccs4)c(=O)n(-c4ccccc4)c3n2)c1 > 11.4 µM, COc1ccc(-n2c(=O)c(C)nc3cncnc32)cc1 > 11.4 µM, Cn1c(=O)c(-c2cccc(Cl)c2)nc2cncnc21 > 11.4 µM, CS(=O)(=O)Nc1cccc(-c2nc(N3CCNCC3)c3ccccc3n2)c1 > 11.4 µM, COc1cccc(Cn2c(=O)c(C)nc3cnc(N4CCOCC4)nc32)c1 > 11.4 µM, COCC(=O)N1CCC2(CC1)CCN(c1ncccn1)CC2 > 11.4 µM, COc1ccc(-c2nc3cnc(N4CCOCC4)nc3n(Cc3cccs3)c2=O)cc1 > 11.4 µM, CS(=O)(=O)N1CCC2(CC1)CN(C(c1ccccc1)c1ccccc1)C2 > 11.4 µM, CS(=O)(=O)N1CCC[C@@]2(CCN(c3ccncc3)C2)C1 > 11.4 µM, O=C(c1ccco1)N1CCC2(CCN(Cc3ccccc3)CC2)CC1 > 11.4 µM, Cc1cnc(CNc2cc(-c3ccc(C(=O)N(C)C)cc3)ncn2)cn1 > 11.4 µM, Cc1noc(C)c1C(=O)N1CCC2(CC1)CCN(c1ccncc1)CC2 > 11.4 µM, CS(=O)(=O)Nc1cccc(-c2cc(NCc3cccs3)ncn2)c1 > 11.4 µM, O=C(c1cnccn1)N1CCC2(CC1)CN(c1ccccc1)C2 > 11.4 µM, Cn1cccc1C(=O)N1CCC[C@@]2(CCN(C(=O)Nc3cccc(F)c3)C2)C1 > 11.4 µM, CC(=O)N1CCC[C@@]2(CCN(C(c3ccccc3)c3ccccc3)C2)C1 > 11.4 µM, CC(=O)NCCNc1ncnc2ccc(-c3ccccc3C#N)cc12 > 11.4 µM, O=c1c(-c2ccc(Cl)cc2)nc2cncnc2n1Cc1ccccc1Cl > 11.4 µM, Cc1noc(C)c1-c1nccc(Nc2ccc(F)cc2)n1 > 11.4 µM, Cn1cccc1C(=O)N1CCC2(CC1)CN(C(=O)Nc1cccc(F)c1)C2 > 11.4 µM, CN(C)c1ncc2nc(-c3cccc(C#N)c3)c(=O)n(C[C@H]3CCCO3)c2n1 > 11.4 µM, CN(C)c1ncc2nc(-c3ccccc3)c(=O)n(CCc3ccccc3)c2n1 > 11.4 µM, CCNc1ncc2nc(-c3ccc(OC)cc3)c(=O)n(Cc3ccc(F)cc3)c2n1 > 11.4 µM, Cn1cccc1C(=O)N1CCC[C@@]2(CCN(C(c3ccccc3)c3ccccc3)C2)C1 > 11.4 µM, COCC(=O)N1CCC[C@@]2(CCN(c3ccccc3)C2)C1 > 11.4 µM, Cc1cnc(CNc2ncnc3ccc(-c4cccc(C#N)c4)cc23)cn1 > 11.4 µM, COc1cccc(Nc2ncc3nc(-c4ccc(Cl)cc4)c(=O)n(CCC#N)c3n2)c1 > 11.4 µM, CN(Cc1ccco1)c1cc(-c2cccc(NS(C)(=O)=O)c2)ncn1 > 11.4 µM, CC(C)NC(=O)N1CCCC2(CCN(C(=O)c3ccco3)CC2)C1 > 11.4 µM, COc1ccc(C(=O)N2CCC3(CC2)CN(c2cccc(-c4ccccc4)c2)C3)cc1 > 11.4 µM, COCCn1c(=O)c(-c2ccc(OC)cc2)nc2cnc(N3CCN(C)CC3)nc21 > 11.4 µM, COC(=O)N1CCC2(CC1)CN(c1ccc(-c3ccccc3)cc1)C2 > 11.4 µM, COCCn1c(=O)c(-c2cccc(C#N)c2)nc2cnc(Oc3ccc(OC)cc3)nc21 > 11.4 µM
